Assay results reported in PubChem BioAssay AID1159580 (chemical genetic matrix, 2015).
Hit rate of the full screen: of about 5,500 compounds, about 2,000 (36%) were called active. Not shown: some 18% with an inconclusive outcome. The list shows a part of the results. A number with no mark means an inactive call. Rule as the data show it: active = normalized growth mostly below about 0.91 (no sharp cut-off); inconclusive = no clear call, values can overlap the other calls; inactive = mostly above about 0.92.

Experiment: chemical genetic growth profiling, strain panel (AID 1159580);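 also: tested at 20 µM; growth read once vehicle control cultures reached saturation at 30 °C; 1 = growth at the plate median or of vehicle wells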
Details: growth OD

With CC(=O)Oc1ccc(O)cc1 the normalized growth (S. cerevisiae deletion strains, locus YJL187C, strain SWE1, stronger effect = lower value) was 0.978, the normalized growth (S. cerevisiae deletion strains, locus YJR043C, strain POL32, stronger effect = lower value) was 0.929 and the normalized growth (S. cerevisiae deletion strains, locus YJR075W, strain HOC1, stronger effect = lower value) was 0.955. For the same compound, the normalized growth (S. cerevisiae deletion strains, locus YKL009W, strain mrt4, stronger effect = lower value) was 1.02, the normalized growth (S. cerevisiae deletion strains, locus YKL068W, stronger effect = lower value) was 1.01 and the normalized growth (S. cerevisiae deletion strains, locus YKL085W, strain MDH1 (second series), stronger effect = lower value) was 1.04. For the same compound, the normalized growth (S. cerevisiae deletion strains, locus YKL085W, strain MDH1, stronger effect = lower value) was 1.04, the normalized growth (S. cerevisiae deletion strains, locus YKL160W, strain elf1, stronger effect = lower value) was 0.995 and the normalized growth (S. cerevisiae deletion strains, locus YKR001C, strain vps1, stronger effect = lower value) was 0.945. The normalized growth (S. cerevisiae deletion strains, locus YKR026C, strain gcn3, stronger effect = lower value) was 0.979, the normalized growth (S. cerevisiae deletion strains, locus YKR091W, strain srl3, stronger effect = lower value) was 0.985 and the normalized growth (S. cerevisiae deletion strains, locus YLL001W, strain dnm1, stronger effect = lower value) was 0.994. For the same compound, the normalized growth (S. cerevisiae deletion strains, locus YLL026W, stronger effect = lower value) was 0.987, the normalized growth (S. cerevisiae deletion strains, locus YLL041C, strain sdh2, stronger effect = lower value) was 0.99 and the normalized growth (S. cerevisiae deletion strains, locus YLR027C, strain aat2, stronger effect = lower value) was 0.993. For the same compound, the normalized growth (S. cerevisiae deletion strains, locus YLR039C, strain RIC1, stronger effect = lower value) was 1.05, the normalized growth (S. cerevisiae deletion strains, locus YLR058C, strain SHM2, stronger effect = lower value) was 0.991 and the normalized growth (S. cerevisiae deletion strains, locus YLR102C, strain apc9, stronger effect = lower value) was 1.02. For the same compound, the normalized growth (S. cerevisiae deletion strains, locus YLR221C, strain rsa3, stronger effect = lower value) was 0.959, the normalized growth (S. cerevisiae deletion strains, locus YLR258W, strain gsy2, stronger effect = lower value) was 0.989 and the normalized growth (S. cerevisiae deletion strains, locus YLR262C, strain YPT6 (second series), stronger effect = lower value) was 0.996. The normalized growth (S. cerevisiae deletion strains, locus YLR262C, strain YPT6, stronger effect = lower value) was 0.926, the normalized growth (S. cerevisiae deletion strains, locus YLR268W, strain sec22, stronger effect = lower value) was 0.977 and the normalized growth (S. cerevisiae deletion strains, locus YLR320W, strain mms22, stronger effect = lower value) was 0.923. The normalized growth (S. cerevisiae deletion strains, locus YLR330W, strain CHS5, stronger effect = lower value) was 0.914 (active), the normalized growth (S. cerevisiae deletion strains, locus YLR342W, strain FKS1 (second series), stronger effect = lower value) was 0.819 and the normalized growth (S. cerevisiae deletion strains, locus YLR342W, strain FKS1, stronger effect = lower value) was 0.979. It also gave a normalized growth (S. cerevisiae deletion strains, locus YLR357W, strain rsc2, stronger effect = lower value) of 0.988, a normalized growth (S. cerevisiae deletion strains, locus YLR370C, strain arc18, stronger effect = lower value) of 1 and a normalized growth (S. cerevisiae deletion strains, locus YLR371W, strain rom2, stronger effect = lower value) of 1.02. For the same compound, the normalized growth (S. cerevisiae deletion strains, locus YLR384C, strain iki3, stronger effect = lower value) was 0.997, the normalized growth (S. cerevisiae deletion strains, locus YLR418C, strain cdc73, stronger effect = lower value) was 0.934 and the normalized growth (S. cerevisiae deletion strains, locus YML016C, strain PPZ1, stronger effect = lower value) was 1.01. The normalized growth (S. cerevisiae deletion strains, locus YML032C, strain rad52, stronger effect = lower value) was 0.967, the normalized growth (S. cerevisiae deletion strains, locus YML120C, strain ndi1, stronger effect = lower value) was 1.02 and the normalized growth (S. cerevisiae deletion strains, locus YML124C, strain tub3, stronger effect = lower value) was 1.03. It also gave a normalized growth (S. cerevisiae deletion strains, locus YMR058W, strain fet3, stronger effect = lower value) of 0.979, a normalized growth (S. cerevisiae deletion strains, locus YMR078C, strain ctf18, stronger effect = lower value) of 1.03 and a normalized growth (S. cerevisiae deletion strains, locus YMR125W, strain sto1, stronger effect = lower value) of 0.977. The normalized growth (S. cerevisiae deletion strains, locus YMR129W, stronger effect = lower value) was 0.99, the normalized growth (S. cerevisiae deletion strains, locus YMR205C, strain PFK2, stronger effect = lower value) was 1 and the normalized growth (S. cerevisiae deletion strains, locus YMR223W, strain ubp8, stronger effect = lower value) was 1. The normalized growth (S. cerevisiae deletion strains, locus YMR231W, strain pep5, stronger effect = lower value) was 0.962, the normalized growth (S. cerevisiae deletion strains, locus YMR263W, strain SAP30, stronger effect = lower value) was 0.991 and the normalized growth (S. cerevisiae deletion strains, locus YMR307W, strain GAS1, stronger effect = lower value) was 0.791. The normalized growth (S. cerevisiae deletion strains, locus YNL067W, strain RPL9B, stronger effect = lower value) was 0.966, the normalized growth (S. cerevisiae deletion strains, locus YNL071W, strain lat1, stronger effect = lower value) was 0.961 and the normalized growth (S. cerevisiae deletion strains, locus YNL128W, strain TEP1, stronger effect = lower value) was 1.01. The normalized growth (S. cerevisiae deletion strains, locus YNL153C, strain GIM3, stronger effect = lower value) was 0.956, the normalized growth (S. cerevisiae deletion strains, locus YNL209W, strain ssb2, stronger effect = lower value) was 0.988 and the normalized growth (S. cerevisiae deletion strains, locus YNL233W, strain BNI4, stronger effect = lower value) was 0.94. The normalized growth (S. cerevisiae deletion strains, locus YNL248C, strain rpa49, stronger effect = lower value) was 0.956, the normalized growth (S. cerevisiae deletion strains, locus YNL250W, strain rad50, stronger effect = lower value) was 1.04 and the normalized growth (S. cerevisiae deletion strains, locus YNL271C, strain bni1, stronger effect = lower value) was 1.04. The normalized growth (S. cerevisiae deletion strains, locus YNL298W, strain CLA4, stronger effect = lower value) was 1.03, the normalized growth (S. cerevisiae deletion strains, locus YNL307C, strain MCK1, stronger effect = lower value) was 0.96 and the normalized growth (S. cerevisiae deletion strains, locus YNL322C, strain KRE1 (second series), stronger effect = lower value) was 0.993. For the same compound, the normalized growth (S. cerevisiae deletion strains, locus YNL322C, strain KRE1, stronger effect = lower value) was 0.996, the normalized growth (S. cerevisiae deletion strains, locus YNR049C, strain mso1, stronger effect = lower value) was 0.989 and the normalized growth (S. cerevisiae deletion strains, locus YNR052C, strain pop2, stronger effect = lower value) was 1.02. The normalized growth (S. cerevisiae deletion strains, locus YOL012C, strain htz1) was 0.741, the normalized growth (S. cerevisiae deletion strains, locus YOL147C, strain pex11, stronger effect = lower value) was 1.03 and the normalized growth (S. cerevisiae deletion strains, locus YOR001W, strain rrp6, stronger effect = lower value) was 0.992. For the same compound, the normalized growth (S. cerevisiae deletion strains, locus YOR061W, strain CKA2, stronger effect = lower value) was 1.01, the normalized growth (S. cerevisiae deletion strains, locus YOR069W, strain VPS5, stronger effect = lower value) was 1.01 and the normalized growth (S. cerevisiae deletion strains, locus YOR070C, strain gyp1, stronger effect = lower value) was 0.975. It also gave a normalized growth (S. cerevisiae deletion strains, locus YOR080W, strain dia2, stronger effect = lower value) of 0.998, a normalized growth (S. cerevisiae deletion strains, locus YOR083W, strain WHI5, stronger effect = lower value) of 0.974 and a normalized growth (S. cerevisiae deletion strains, locus YOR106W, strain vam3, stronger effect = lower value) of 0.995. It also gave a normalized growth (S. cerevisiae deletion strains, locus YOR136W, strain idh2, stronger effect = lower value) of 1.01, a normalized growth (S. cerevisiae deletion strains, locus YOR144C, strain elg1, stronger effect = lower value) of 1.03 and a normalized growth (S. cerevisiae deletion strains, locus YOR184W, strain ser1, stronger effect = lower value) of 0.984. It also gave a normalized growth (S. cerevisiae deletion strains, locus YOR265W, strain rbl2, stronger effect = lower value) of 1.01, a normalized growth (S. cerevisiae deletion strains, locus YOR270C, strain vph1, stronger effect = lower value) of 0.986 and a normalized growth (S. cerevisiae deletion strains, locus YOR290C, strain snf2, stronger effect = lower value) of 0.995. For the same compound, the normalized growth (S. cerevisiae deletion strains, locus YOR316C, strain cot1, stronger effect = lower value) was 1.04, the normalized growth (S. cerevisiae deletion strains, locus YPL051W, strain arl3, stronger effect = lower value) was 0.962 and the normalized growth (S. cerevisiae deletion strains, locus YPL078C, strain atp4, stronger effect = lower value) was 1.02. For the same compound, the normalized growth (S. cerevisiae deletion strains, locus YPL106C, strain sse1, stronger effect = lower value) was 0.991, the normalized growth (S. cerevisiae deletion strains, locus YPL240C, strain hsp82, stronger effect = lower value) was 0.999 and the normalized growth (S. cerevisiae deletion strains, locus YPL241C, strain CIN2, stronger effect = lower value) was 1.02. The normalized growth (S. cerevisiae deletion strains, locus YPR119W, strain clb2, stronger effect = lower value) was 1.01, the normalized growth (S. cerevisiae deletion strains, locus YPR141C, strain kar3, stronger effect = lower value) was 1.03 and the normalized growth (S. cerevisiae deletion strains, locus YPR163C, strain tif3, stronger effect = lower value) was 0.974. It also gave a normalized growth (S. cerevisiae deletion strains, locus YPR167C, strain met16, stronger effect = lower value) of 1.03, a normalized growth (S. cerevisiae deletion strains, strain wtn01, stronger effect = lower value) of 0.995 and a normalized growth (S. cerevisiae strains, strain wild type, stronger effect = lower value) of 0.925.
